Assay outcomes: PubChem, several laboratories
In the library only some 1.6% were active in any assay of this set; here they are far more common.
PREPL inhibitor – PREPL enzyme inhibitors, primary screen, biochemical, fluorescence polarization. recombinant PREPL, fluorescence polarization activity-based probe. AID 2751, 2010. inhibition, % at 5.96 µM. 320,000 tested, 0.68% active; in the data active means inhibition above about 43%;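 further: 0% = enzyme with DMSO and 100% = wells lacking enzyme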
Target sequence (Q4J6C6 whole entry, looked up): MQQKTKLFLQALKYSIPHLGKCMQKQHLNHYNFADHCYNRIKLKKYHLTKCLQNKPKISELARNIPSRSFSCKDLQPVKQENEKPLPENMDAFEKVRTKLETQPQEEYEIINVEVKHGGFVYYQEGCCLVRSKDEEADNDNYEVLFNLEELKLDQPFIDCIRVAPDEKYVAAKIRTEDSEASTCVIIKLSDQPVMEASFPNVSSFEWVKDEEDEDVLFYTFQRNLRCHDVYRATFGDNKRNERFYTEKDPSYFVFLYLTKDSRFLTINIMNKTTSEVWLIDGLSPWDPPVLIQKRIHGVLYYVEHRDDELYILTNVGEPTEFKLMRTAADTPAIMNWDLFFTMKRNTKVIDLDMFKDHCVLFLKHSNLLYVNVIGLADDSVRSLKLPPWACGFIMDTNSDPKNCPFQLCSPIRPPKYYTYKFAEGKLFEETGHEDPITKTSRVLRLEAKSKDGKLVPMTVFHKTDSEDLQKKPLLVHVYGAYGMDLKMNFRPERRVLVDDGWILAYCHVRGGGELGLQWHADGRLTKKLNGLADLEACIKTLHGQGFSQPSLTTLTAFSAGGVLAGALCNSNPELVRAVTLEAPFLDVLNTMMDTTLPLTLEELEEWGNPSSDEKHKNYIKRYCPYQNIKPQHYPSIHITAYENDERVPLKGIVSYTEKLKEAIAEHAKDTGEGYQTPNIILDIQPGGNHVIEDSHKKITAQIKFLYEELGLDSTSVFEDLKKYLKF
GASC-1 inh – inhibitors of GASC-1 histone demethylase, primary screen, biochemical, fluorescence, DELFIA europium. Lysine-specific demethylase 4C (Homo sapiens), Q9H3R0. GST-JMJD2C(1-420) H3K9me3 demethylation. inhibition, % at 2.35 µM. 330,000 tested, 0.069% active;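 active means more than half of a compound's replicate wells show inhibition beyond 50%, single wells judged on their own value; inconclusive means some, but no more than half, of replicates pass 50% inhibition; inactive means no replicate passes 50% inhibition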;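 further: signal counts dimethyl H3K9 product captured on neutravidin plate; 0% = median of DMSO wells and 100% = 0.3 times that DMSO median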
VLA-4 inh – inhibition in human VLA-4 binding assay, primary screen, VLA-4 allosteric modulator project, MLPCN library, flow cytometry, VLA-4 expressing cells | 330,000 tested, 0.2% active | ligand binding flow cytometry | inhibition, % (about 7 µM as worked out from the volumes in the protocol) | AID 2557, 2010; in the data active means inhibition above about 50%
GRK2 inh – compounds blocking aptamer binding on GRK2 – biochemical, human GRK2, bead flow cytometry, HTS, primary screen; Beta-adrenergic receptor kinase 1 (Homo sapiens), P25098; FAM-aptamer displacement from GRK2; inhibition of aptamer binding, % at 10 µM; 330,000 tested, 0.59% active;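 active means inhibition of aptamer binding above 40%, roughly 3 SD of noise, on plates passing a quality check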;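 further: median bead fluorescence of bound FAM aptamer so fluorescent compounds give negative values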
DSG3 Ab inh – inhibitors of pemphigus antibody binding to DSG3, primary screen, biochemical, bead-based, flow cytometry, scFv-GFP. Desmoglein-3 (Homo sapiens), P32926. DSG3-coupled beads, scFv-anti-DSG3-GFP binding; stronger effect = lower value. binding (percent of control), % at 10 µM. 310,000 tested, 0.48% active. AID 588358, 2011;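 active means binding more than 3 SD below its plate's average and above zero; inconclusive means below that plate limit but binding exactly zero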;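 further: hits lower antibody fragment binding to DSG3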
GRK2 CP1 – GRK2 aptamer-displacing inhibitors, retest, confirmation, biochemical, cherry pick 1, bead flow cytometry. 2,000 tested, 4% active. shares compounds with GRK2 inh. bead-bound GRK2, FAM-aptamer displacement. aptamer displacement, % at 10 µM. AID 504451, 2011;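 active means aptamer displacement above 40%, near three times the noise of non-fluorescent compounds, on plates passing quality checks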;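 further: negative values mostly reflect intrinsic compound fluorescence rather than true enhancement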
Aptamer quench SP – quenches fluorescent RNA aptamer, GRK2 hit artifact; shares compounds with GRK2 inh; Carboxyfluorescein RNA aptamer on beads, flow cytometry quenching; stronger effect = lower value; fluorescence response (% of DMSO), % at 10 µM; 2,000 tested, under 10 active; AID 504580;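 active means compounds that quench the bead-bound fluorescent RNA probe, cutting fluorescence to under half of the solvent control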;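 further: counterscreen run without GRK2 so only probe quenching by compound is measured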
GRK2 CP2 – GRK2 aptamer-displacing inhibitors, hit retest, confirmation, biochemical, cherry pick 2, bead flow cytometry; 360 tested, under 10 active; bead-bound GRK2, FAM-aptamer displacement; shares compounds with GRK2 inh; inhibition of aptamer binding, % at 10 µM; AID 504782, 2011;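 active means inhibition of aptamer binding above 40%, about triple the noise seen with nonglowing compounds, on plates passing quality control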;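 further: negative values mostly come from compounds that fluoresce themselves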
FAM quench CP2 – quenches fluorescent RNA aptamer, GRK2 hit artifact | shares compounds with GRK2 inh | carboxyfluorescein RNA aptamer beads, flow cytometry quenching; stronger effect = lower value | fluorescence response vs DMSO, % at 10 µM | 360 tested, under 10 active;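 active means response vs DMSO under 50%, meaning signal dropped by over half, treated as fluorescence quencher; inconclusive means no clear call, values can overlap the other calls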;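 further: labelled aptamer on streptavidin beads without GRK2 as a quench counter-screen; 100% = bead fluorescence of DMSO wells and lower means quenching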
Starred values were filed as active, the others as inactive.

For COc1ccc(N(CC(=O)NCCc2ccccc2)C(=O)CCC(=O)Nc2nccs2)cc1 the results were PREPL inhibitor -9, GASC-1 inh 3, VLA-4 inh 13 and GRK2 inh 5.
For O=C1C2C(c3cccc(/C=C/c4ccccc4)c3)CC=CC2C(c2ccc(C(F)(F)F)cc2)N1Cc1ccccc1 (stereo not drawn) the results were PREPL inhibitor 0, GASC-1 inh 14, VLA-4 inh 17, GRK2 inh 0, DSG3 Ab inh 100, GRK2 CP1 0 and Aptamer quench SP 103.
Screening CCN1/C(=C/C=C/C=C/C=C/c2sc3ccccc3[n+]2CC)Sc2ccccc21 returned PREPL inhibitor -16, GASC-1 inh 4, VLA-4 inh -33, GRK2 inh 22 and DSG3 Ab inh 89.
For Cc1c(Br)c([N+](=O)[O-])nn1CC(=O)Nc1ccc2nc3n(c(=O)c2c1)CCCC3 the results were PREPL inhibitor 15, GASC-1 inh -26, VLA-4 inh 9, GRK2 inh 2 and DSG3 Ab inh 99.
`COC(=O)c1ccc(CSc2nnc(C)n2N)o1` gave PREPL inhibitor 5, GASC-1 inh -51, VLA-4 inh 12, GRK2 inh 100*, DSG3 Ab inh 99, GRK2 CP2 -1 and FAM quench CP2 111.
CCOc1ccc(CN2CCN(Cc3[nH]c4ccccc4c3C)CC2CCO)cc1 (stereo not drawn) was read as PREPL inhibitor 20, GASC-1 inh -40, VLA-4 inh 17, GRK2 inh 3 and DSG3 Ab inh 116.
O=C(Cc1cccc2ccccc12)NCC(=O)N1CCN(Cc2cccc(C(F)(F)F)c2)CC1 was read as PREPL inhibitor 16, GASC-1 inh -6, VLA-4 inh -1, GRK2 inh 0 and DSG3 Ab inh 102.
COc1ccc(-c2nnn(CC(=O)N(CCN3CCOCC3)C(C(=O)NC3CCCC3)c3ccco3)n2)cc1 (stereo not drawn) was read as PREPL inhibitor 6, GASC-1 inh -8, VLA-4 inh 18, GRK2 inh 0 and DSG3 Ab inh 104.
Screening CCCN(CC(=O)Nc1ccccc1OC)C(=O)CCC(=O)c1ccc(OCC)cc1 returned PREPL inhibitor 15, GASC-1 inh -5, VLA-4 inh 22, GRK2 inh 0 and DSG3 Ab inh 102.
`COc1cc2c(=O)n(CC3CCCO3)c(=O)n(CC(=O)Nc3ccccc3)c2cc1OC` (stereo not drawn) gave PREPL inhibitor -15, GASC-1 inh 18, VLA-4 inh -10, GRK2 inh 0 and DSG3 Ab inh 99.
COC(=O)c1nnn(-c2nc(N3CCOCC3)nc(N3CCOCC3)n2)c1C was read as PREPL inhibitor -4, GASC-1 inh -2, VLA-4 inh 11, GRK2 inh 0 and DSG3 Ab inh 100.
For COc1ccccc1CN1CC(C(=O)NCc2cccc(Cl)c2)CCC1=O (stereo not drawn) the results were PREPL inhibitor 7, GASC-1 inh 6, VLA-4 inh -69, GRK2 inh 0 and DSG3 Ab inh 112.
Cc1cc(/C=c2\sc3nc4ccccc4n3c2=O)c(C)n1-c1ccc(C(=O)O)cc1 was read as GASC-1 inh 8 and DSG3 Ab inh 86.
CC1=C(C(=O)OC(C)C)C(c2cccs2)n2ncnc2N1 (stereo not drawn) was read as PREPL inhibitor -9, GASC-1 inh -9, VLA-4 inh 9, GRK2 inh 85*, DSG3 Ab inh 89, GRK2 CP1 0 and Aptamer quench SP 100.
Screening COc1cccc(C2c3[nH]c4ccccc4c3CCN2C(=O)c2ccccc2F)c1OC (stereo not drawn) returned PREPL inhibitor 4, GASC-1 inh 9, VLA-4 inh -3, GRK2 inh 50*, DSG3 Ab inh 91, GRK2 CP1 2 and Aptamer quench SP 98.
`O=C(CN1C(=O)NC2(CCc3ccccc32)C1=O)Nc1ccc(Cl)cc1F` (stereo not drawn) gave DSG3 Ab inh 103.
For CCOC(=O)C1(CC2CC2)CCN(C(=O)c2cc(C)nc3ccc(CC)cc23)CC1 the results were PREPL inhibitor 3, GASC-1 inh -2, VLA-4 inh -4, GRK2 inh 0 and DSG3 Ab inh 105.
For O=C(Nc1cccc(Cn2cccn2)c1)c1cc2c(s1)CCCC2 the results were PREPL inhibitor 3, GASC-1 inh 6, VLA-4 inh 1, GRK2 inh 94*, DSG3 Ab inh 96, GRK2 CP1 -1 and Aptamer quench SP 94.
CCOc1ccc(C=NNc2ccc(S(=O)(=O)Nc3ccccc3C(=O)O)cc2[N+](=O)[O-])cc1OC was read as PREPL inhibitor 28, VLA-4 inh 14 and GRK2 inh 1.
For COc1cccc(C2c3[nH]c4ccccc4c3C[C@H]3C(=O)N(C4CCN(Cc5ccccc5)CC4)CC(=O)N23)c1 (stereo partly drawn) the results were PREPL inhibitor 16, GASC-1 inh 6, VLA-4 inh 6, GRK2 inh 0, DSG3 Ab inh 96, GRK2 CP1 -12 and Aptamer quench SP 104.
O=c1[nH]nc(Cc2ccc([N+](=O)[O-])cc2)c2ccccc12 was read as PREPL inhibitor 25, GASC-1 inh 13, VLA-4 inh 12, GRK2 inh 86*, DSG3 Ab inh 90, GRK2 CP1 12 and Aptamer quench SP 98.
Screening Cc1cc2c(cc1C)C(c1ccccc1F)CC(=O)N2 (stereo not drawn) returned PREPL inhibitor -8, GASC-1 inh 23, VLA-4 inh 9 and DSG3 Ab inh 112.
`CC(C)(C)OC(=O)N1CCC(c2cc(=O)n3[nH]cc(C(=O)Nc4ccc(F)c(Cl)c4)c3n2)CC1` gave PREPL inhibitor -1, GASC-1 inh 36, VLA-4 inh 1, GRK2 inh 1 and DSG3 Ab inh 99.
O=C1C2C(c3cccc(/C=C/c4ccccc4)c3)CC=CC2C(c2ccc3ccccc3c2)N1Cc1ccccc1 (stereo not drawn) was read as PREPL inhibitor 0, GASC-1 inh 7, VLA-4 inh 17, GRK2 inh 0, DSG3 Ab inh 92, GRK2 CP1 0 and Aptamer quench SP 107.
